Assay outcomes (PubChem)
proKLK7 act: proKLK7 (human) activation, primary screen; P49862; AID 652039; activation, % at 7 µM; purified proKLK7, EDANS-DABCYL substrate fluorescence; 100% is mature enzyme control, 0% vehicle; hit rate 0.9% among 370,000;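 active means activation above the mean of all tested compounds plus 3 SD, computed per campaign excluding outliers beyond control limits, cut at about 13% in these data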
ADAM17 inh: ADAM17 inhibition, QFRET primary screen; P78536; recombinant ADAM17, EDANS/DABCYL FRET peptide cleavage; inhibition, % at 6.95 µM; hit rate 0.83% among 370,000;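 active means inhibition above the mean of compounds lying between control limits plus 3 SD, set per campaign, cut at about 8.5% in these data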;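 further: 0% = DMSO-only wells as the low control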
Target sequence (P78536 215-824 limits assumed): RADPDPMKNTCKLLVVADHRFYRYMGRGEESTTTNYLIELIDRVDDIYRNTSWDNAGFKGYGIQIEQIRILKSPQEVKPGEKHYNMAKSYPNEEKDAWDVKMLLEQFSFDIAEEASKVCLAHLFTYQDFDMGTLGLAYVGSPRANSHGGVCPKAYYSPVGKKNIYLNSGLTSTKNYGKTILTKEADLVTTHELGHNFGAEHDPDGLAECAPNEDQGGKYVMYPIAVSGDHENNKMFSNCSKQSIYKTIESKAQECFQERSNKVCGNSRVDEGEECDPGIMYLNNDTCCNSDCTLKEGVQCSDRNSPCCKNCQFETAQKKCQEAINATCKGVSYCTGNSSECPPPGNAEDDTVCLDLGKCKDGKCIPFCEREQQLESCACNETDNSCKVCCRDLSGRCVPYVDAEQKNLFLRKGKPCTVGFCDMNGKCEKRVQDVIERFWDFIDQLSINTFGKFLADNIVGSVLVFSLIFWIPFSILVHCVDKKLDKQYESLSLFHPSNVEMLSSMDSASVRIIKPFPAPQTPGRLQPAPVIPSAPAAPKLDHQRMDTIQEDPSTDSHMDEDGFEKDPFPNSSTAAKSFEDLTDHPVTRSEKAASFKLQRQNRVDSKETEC
PLC-gamma1 inh: blocks human PLC-gamma1 enzyme activity; P19174; purified PLC-gamma1, fluorogenic substrate, fluorescence; inhibition, % at 12.2 µM; hit rate 0.84% among 370,000; in the data active means inhibition above about 9.5%
PLCb3 inh: blocks human PLC-beta3 enzyme activity; Q01970; Purified PLC-beta3, fluorogenic substrate, fluorescence; inhibition, % at 12.2 µM; hit rate 0.18% among 370,000; AID 720704;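 further: 0% = median of compound wells on plate and 100% = full blocker control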
ADAM10 inh: ADAM10 inhibition, QFRET primary screen; O14672; recombinant ADAM10, EDANS/DABCYL FRET peptide cleavage, 3 h; inhibition, % at 7 µM; hit rate 0.62% among 370,000;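 active means inhibition above a per-campaign cutoff equal to the mean of compounds falling between control-based bounds plus 3 SD, cut at about 20% in these data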;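 further: 0% = DMSO wells while the 100% control is not disclosed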
ADAM10 confirm: confirmation of inhibitors of human ADAM10; shares compounds with ADAM10 inh; ADAM10 QFRET peptide cleavage, EDANS fluorescence; inhibition, % at 6.95 µM; hit rate 1% among 2,100; AID 743208;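 active means inhibition above about 20% chosen separately for each screening run, limit read from the data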;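 further: 0% = DMSO wells and 100% = marimastat wells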
ADAM17 ctr: inhibits human ADAM17 in ADAM10 exosite counter-screen. hit rate 0.5% among 2,100. shares compounds with ADAM10 inh. ADAM17 QFRET peptide cleavage, EDANS fluorescence. inhibition, % at 6.95 µM;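 active means mean triplicate inhibition above the solvent-only control wells' mean plus 3 SD, cut at about 12% in these data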;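 further: 0% = DMSO wells and 100% = marimastat wells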
ADAM10 counter: inhibits human ADAM10 in ADAM17 exosite counter-screen; shares compounds with ADAM17 inh; recombinant ADAM10, EDANS/DABCYL FRET peptide cleavage, 3 h; inhibition, % at 6.95 µM; hit rate 47% among 2,900; AID 743256;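 active means mean inhibition over the triplicate runs exceeds the activity threshold set in the earlier primary screen, cut at about 20% in these data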;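 further: 0% = DMSO wells and 100% = marimastat wells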
ADAM17 confirm: confirmation of inhibitors of human ADAM17; inhibition, % at 6.95 µM; shares compounds with ADAM17 inh; recombinant ADAM17, EDANS/DABCYL QFRET peptide cleavage; hit rate 65% among 2,900; AID 743257;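 active means mean inhibition across replicates above the hit cutoff set in the primary screen, cut at about 8.5% in these data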;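 further: 0% = DMSO wells and 100% = marimastat wells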
PLCgamma1 ctr: counter-screen for PLC-beta3 inhibitors: inhibitors of human PLC-gamma1. hit rate 3.1% among 3,300. AID 743258. shares compounds with PLC-gamma1 inh. purified PLC-gamma1, fluorogenic substrate, fluorescence. inhibition, % at 12.3 µM; in the data active means inhibition above about 9.5%
PLCb3 confirm: confirmation of human PLC-beta3 inhibitors. hit rate 1% among 3,300. purified PLC-beta3, fluorogenic substrate fluorescence. inhibition, % at 12.3 µM. shares compounds with PLC-gamma1 inh
The depositor's hits bear a star; / = no result shown. Shown are actives, neighbours in structure and some others; about 2.9% of the full set was active somewhere. Unless noted, no stated cut-off is given here; in the data, active means inhibition above about 11%; inactive means the rest.

SMILES	proKLK7 act	ADAM17 inh	PLC-gamma1 inh	PLCb3 inh	ADAM10 inh	ADAM10 confirm	ADAM17 ctr	ADAM10 counter	ADAM17 confirm	PLCgamma1 ctr	PLCb3 confirm
CCC(=O)N1CCc2cc(S(=O)(=O)N3CCN(c4ccccc4Cl)CC3)ccc21	1	-3	2	-5	-6	/	/	/	/	/	/
COc1ccc(Cn2nnnc2C(C(C)C)N(Cc2ccco2)Cc2cccs2)cc1 (stereo not drawn)	0	13*	14*	14*	20*	2	1	20*	13*	-2	-1
O=C(Nc1cc(Cl)ccc1O)C1CC(c2c(F)cccc2Cl)=NO1 (stereo not drawn)	-1	9.6*	10*	-4	26*	9	4	19	12*	-7	-3
CCOC(=O)C1CCCN(C(=O)c2cccc(S(=O)(=O)N(Cc3ccccc3)c3ccccc3OC)c2)C1 (stereo not drawn)	0	14*	9.7*	2	30*	4	1	25*	12*	-6	-3
CCSc1ccc([C@@H]2[C@H]3C(=O)N(C)C(=O)[C@H]3[C@]3(C(=O)OC)CCCCN23)cc1	1	18*	10*	3	22*	3	1	-2	5	-6	-4
COc1ccc(NC(=O)Nc2ccc3c(c2)C(=O)N([C@H](C)CO)C[C@H](C)[C@@H](CN(C)S(=O)(=O)c2cccs2)O3)cc1	0	16*	11*	4	21*	3	0	14	10*	-4	-2
O=C(Nc1ccc(C(F)(F)F)cc1[N+](=O)[O-])O[C@H]1[C@H](Cc2ccccc2)NS(=O)(=O)[C@H]2C[C@@H]3C=C[C@]12O3	0	14*	12*	10	29*	3	0	11	5	-2	-1
COc1cccc(NC(=O)C2CCCN2C(=O)Nc2cccc3c2OCO3)c1 (stereo not drawn)	0	2	4	3	2	/	/	/	/	/	/
COC(=O)C1=C(C)N(Cc2cccc(C(F)(F)F)c2)C(=NCc2ccc(C(F)(F)F)cc2)NC1c1cccc(F)c1 (stereo not drawn)	0	9.4*	8	14*	21*	10	5	22*	12*	-6	-4
CCOc1ccc(OCC)c(NC(=O)C2CCN(S(=O)(=O)c3cccnc3)CC2)c1	0	-3	2	2	2	/	/	/	/	/	/
COc1ccc(OC)c(-c2csc(NC(=O)Cc3ccccc3)n2)c1	1	6	0	-8	6	/	/	/	/	/	/
COc1ccc(C(=O)Nc2ccccc2C(=O)N2CCOCC2)cc1Br	0	-2	0	0	0	/	/	/	/	/	/
COc1ccc(OC)c(NC(=O)CNC(c2ccccc2)c2ccccc2)c1	1	14*	13*	3	24*	5	2	37*	14*	-6	-2
COc1ccc(NC(=O)C(Sc2nnc(-c3ccncc3)n2-c2ccccc2C)c2ccccc2)cc1Cl (stereo not drawn)	0	15*	11*	4	28*	7	2	30*	15*	2	-3
CC(C)(C)c1ccc(OC(=O)c2ccc3nsnc3c2)cc1	0	-6	0	-1	7	/	/	/	/	/	/
O=C(CCS(=O)(=O)c1ccccc1)Nc1cc(Cl)ccc1F	0	2	4	2	2	/	/	/	/	/	/
COc1ccc(NC(=O)CN(c2ccc(OC)c(Cl)c2)S(=O)(=O)c2ccccc2)c(OC)c1	0	14*	11*	-4	34*	7	2	30*	17*	-3	1
C[C@H]1CN([C@@H](C)CO)C(=O)Cc2cc(NS(C)(=O)=O)ccc2O[C@@H]1CN(C)Cc1ccc(Cl)c(Cl)c1	1	7	3	5	7	/	/	/	/	/	/
COC(=O)C1CN(Cc2ccc(OC)cc2)CCS(=O)(=O)N1Cc1ccc(C(F)(F)F)cc1 (stereo not drawn)	0	5	2	1	14	/	/	/	/	/	/
O=C(NCc1cccs1)c1ccc([N+](=O)[O-])cc1	0	6	10.0*	12*	24*	-1	0	/	/	-9	-6
Cn1cccc1CC(=O)NN=Cc1cccc(F)c1	0	-3	-2	-4	0	/	/	/	/	/	/
O=C(NCCC1=CCCCC1)c1ccc2c(c1)N(Cc1ccccc1)C(=O)CS2	1	17*	11*	9	27*	8	2	26*	13*	-1	-7
COC(=O)C1=C(C)N(Cc2ccc(C(F)(F)F)cc2)C(=NCc2ccc3c(c2)OCO3)NC1c1ccccc1C(F)(F)F (stereo not drawn)	0	0	4	6	4	/	/	/	/	/	/
O=C(Nc1cccc(Cl)c1)C1C2CCC3C(CCC21)C3(Cl)Cl (stereo not drawn)	-1	7	0	5	14	/	/	/	/	/	/
O=C(NCc1ccc2c(c1)OCO2)c1cccs1	0	-1	1	6	-3	/	/	/	/	/	/
SMILES	proKLK7 act	ADAM17 inh	PLC-gamma1 inh	PLCb3 inh	ADAM10 inh	ADAM10 confirm	ADAM17 ctr	ADAM10 counter	ADAM17 confirm	PLCgamma1 ctr	PLCb3 confirm
Cc1ccc([C@H]2N[C@]3(CCCN(Cc4ccc(F)cc4)C3=O)[C@H]3C(=O)N(Cc4ccccc4)C(=O)[C@@H]23)cc1	0	-2	-1	-2	-3	/	/	/	/	/	/
COc1ccc(C(=O)Nc2ccccc2C(=O)N2CCOCC2)cc1OC	-1	2	9.8*	7	21*	2	0	/	/	-6	-1
CC1C(=O)N2CCCc3cc(S(=O)(=O)N4CCN(c5cccc(Cl)c5)CC4)cc1c32 (stereo not drawn)	0	1	-5	-12	-2	/	/	/	/	/	/
Cc1ccc(-c2nnc(SCC(=O)NC3CC3)n2N)cc1	0	-2	0	-7	-2	/	/	/	/	/	/
Cc1ccc(NC(=S)N2CCN(c3ccccn3)CC2)cc1C	0	3	11*	0	21*	1	1	/	/	-1	2
C=CCN1[C@@H](C)COc2cccc(N3CCCC3)c2S1(=O)=O	0	-1	-3	-4	-6	/	/	/	/	/	/
